Experimental data: PubChem BioAssay (NCI)
“And” between values parts separate entries of the source, which are not always exact repeats. Equal entries are not always repeated. This is part of a sample that, as a whole, favours compounds with a hit. Of some 83,000 tested, about 20% had one in any assay.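 Values shown are percent growth following 48 h exposure of cells in 96-well plates to a single concentration of compound; below 10 was considered active.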 The source made the active and inactive calls.

Legend:
Test in all cases: NCI-60 one-dose screen, 48 h (100 = growth as untreated, 0 = no growth, -100 = all killed)
[1] = system: SK-MEL-2 melanoma
[2] = system: EKVX NSCLC
[3] = system: SN12C renal
[4] = system: UO-31 renal
[5] = system: TK-10 renal
[6] = system: ACHN renal
[7] = system: CAKI-1 renal; conditions: 10 µM unless noted
[8] = system: A498 renal
[9] = system: HL-60(TB) leukemia; conditions: 10 µM unless noted
[10] = system: CCRF-CEM leukemia; conditions: 10 µM unless noted
[11] = system: MOLT-4 leukemia
[12] = system: SR leukemia; conditions: 10 µM unless noted
[13] = system: RPMI-8226 leukemia
[14] = system: OVCAR-8 ovarian
[15] = system: OVCAR-5 ovarian
[16] = system: OVCAR-4 ovarian; conditions: 10 µM unless noted
[17] = system: SK-OV-3 ovarian
[18] = system: IGROV1 ovarian
[19] = system: OVCAR-3 ovarian
[20] = system: HS 578T breast

Measured: growth

Cc1c(C)c(N)c(C)c(C)c1N
active: [6]; 10 µM unless noted -8.61%
inactive: [1]; 10 µM unless noted 15% | [2]; 10 µM unless noted 108% | [3]; 10 µM unless noted 72.6% | [4]; 10 µM unless noted 60.6% | [5]; 10 µM unless noted 90.8% | [7] 46.6% | [8]; 10 µM unless noted 102% | [9] 103% | [10] 91.8% | [11]; 10 µM unless noted 84.1% | [12] 69.5% | [13]; 10 µM unless noted 98.7% | [14]; 10 µM unless noted 83.8% | [15]; 10 µM unless noted 85.1% | [16] 75.6% | [17]; 10 µM unless noted 91.3% | [18]; 10 µM unless noted 80.7% | [19]; 10 µM unless noted 115% | [20]; 10 µM unless noted 114%

CC(=O)OCC1OC([S-])C(OC(C)=O)C(OC(C)=O)C1OC(C)=O.[Au+].c1ccc(CN2[CH-]N(Cc3ccccc3)C(c3ccccc3)=C2c2ccccc2)cc1
active: [1]; 4.75 µM -22.7% | [1]; 10 µM -30.8% | [2]; 4.75 µM 8.29% | [2]; 10 µM -13.6% | [3]; 4.75 µM -15.1% | [3]; 10 µM -49% | [4]; 4.75 µM 3.56% | [4]; 10 µM -70.5% | [5]; 4.75 µM 5.22% | [5]; 10 µM -41.6% | [6]; 4.75 µM -18.5% | [6]; 10 µM -39.3% | [8]; 4.75 µM -14.7% | [9] -43.5% [4.75 µM] | [11]; 4.75 µM 3.9% | [13]; 4.75 µM -20.5% | [13]; 10 µM -4.74% | [14]; 4.75 µM 3.93% | [17]; 4.75 µM -13.2% | [18]; 4.75 µM -33.7% | [18]; 10 µM -67.2% | [19]; 4.75 µM -44.3% | [19]; 10 µM -95.7%
inactive: [8]; 10 µM 50.4% | [11]; 10 µM 13.5% | [14]; 10 µM 22.3% | [15]; 4.75 µM 24.2% | [15]; 10 µM 72.2% | [17]; 10 µM 70.4% | [20]; 4.75 µM 10% | [20]; 10 µM 28.5%

CC[C@H](C)[C@H](NC(=O)CN(C)C)C(=O)N(C)[C@H](C[C@@H](OC(C)=O)c1nc(C(=O)NC23CC(C(=O)OC)(C2)C3)cs1)C(C)C
active: [8]; 10 µM unless noted 9.1% | [9] -18.9% | [10] 6.24% | [19]; 10 µM unless noted -47.2%
inactive: [1]; 10 µM unless noted 37.5% | [2]; 10 µM unless noted 32.8% | [3]; 10 µM unless noted 31.3% | [4]; 10 µM unless noted 50.1% | [5]; 10 µM unless noted 43.5% | [6]; 10 µM unless noted 46.9% | [7] 51.6% | [11]; 10 µM unless noted 12.3% | [12] 17.8% | [13]; 10 µM unless noted 18.8% | [14]; 10 µM unless noted 19.1% | [15]; 10 µM unless noted 71.9% | [16] 47.9% | [17]; 10 µM unless noted 32.6% | [18]; 10 µM unless noted 33% | [20]; 10 µM unless noted 31.9%

COc1ccc2c(c1)c(-c1nc(-c3cn(C)c4ncccc34)cs1)cn2CCCCN1CCOCC1
active: [10] 2.06% | [11]; 10 µM unless noted -15.6% | [12] -5.63% | [13]; 10 µM unless noted -18.1%
inactive: [1]; 10 µM unless noted 64.4% | [2]; 10 µM unless noted 60.2% | [3]; 10 µM unless noted 68% | [4]; 10 µM unless noted 34% | [5]; 10 µM unless noted 69.9% | [6]; 10 µM unless noted 32% | [7] 41.4% | [8]; 10 µM unless noted 58.1% | [9] 24.7% | [14]; 10 µM unless noted 48.5% | [15]; 10 µM unless noted 56.9% | [16] 60.2% | [17]; 10 µM unless noted 79.7% | [18]; 10 µM unless noted 67.8% | [19]; 10 µM unless noted 50.8% | [20]; 10 µM unless noted 18.8%

CC[PH+](CC)CC.O=COC1OC([S-])C(OC=O)C(OC=O)C1OC=O.[Au+] (stereo unspecified)
active: [1]; 10 µM unless noted -72.5% | [2]; 10 µM unless noted -41.2% | [3]; 10 µM unless noted -90.9% | [4]; 10 µM unless noted -91.2% | [5]; 10 µM unless noted -97.7% | [6]; 10 µM unless noted -99.7% | [7] -92.8% | [8]; 10 µM unless noted -82.2% | [9] -33.3% | [10] -11.4% | [11]; 10 µM unless noted -29.1% | [12] -18.4% | [13]; 10 µM unless noted -27.2% | [14]; 10 µM unless noted 1.43% | [15]; 10 µM unless noted -98.5% | [16] -89.8% | [17]; 10 µM unless noted -45.5% | [18]; 10 µM unless noted -78.3% | [19]; 10 µM unless noted -91.8%
inactive: [20]; 10 µM unless noted 14.5%

CC[CH2][Sn]([Cl])([Cl])[CH2]CC.Oc1ccccc1C=NCCN=Cc1ccccc1O
active: [8]; 10 µM unless noted 7.69% and -34% | [10] 2.05% and 0.18% | [13]; 10 µM unless noted -24.1% and -10.1%
7.92% (active) and 64.9% (inactive): [9]
inactive: [1]; 10 µM unless noted 34.1% and 13.1% | [2]; 10 µM unless noted 85.2% and 75.2% | [3]; 10 µM unless noted 52.2% and 58.8% | [4]; 10 µM unless noted 53.9% and 32.8% | [6]; 10 µM unless noted 47.8% and 29.3% | [7] 50.4% and 33.6% | [11]; 10 µM unless noted 40.2% and 12.6% | [12] 24.8% and 21.8% | [14]; 10 µM unless noted 87.8% and 72.5% | [15]; 10 µM unless noted 97.1% and 84.2% | [16] 69.6% | [17]; 10 µM unless noted 109% and 92.2% | [18]; 10 µM unless noted 74.1% and 61.9% | [19]; 10 µM unless noted 86.8% and 44.3% | [20]; 10 µM unless noted 77.7% and 48.6%
17.6% (inactive) and -44.9% (active): [5]; 10 µM unless noted
